Experimental findings from PubChem BioAssay (EPA / NIEHS) are described below.

Each structure is given as a SMILES string. Records with an inconclusive call do not appear. Calls of active or inactive are those of the source. The calls were made as follows, unless noted: active = hit-call score of the fitted dose curve at least 0.9, where 1 is the maximum; inactive = score below 0.9.

A short description of experiment [1]: CCTE_Shafer_MEA_dev_firing_rate_mean: CCTE's Neural Network Formation Assay for Mean Firing Rate, Shafer Lab (AID 2284031).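 As to AC50: curve fitted for loss of firing so AC50 reflects decreased mean firing rate.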 A digest of the protocol: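 Spike frequency (spikes/recording length, averaged over active electrodes) was recorded on days 5, 7, 9 and 12 and collapsed to AUC; rat cortical cultures received compound continuously over 12 days of network development.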

The nature of experiment [2]: CCTE_Shafer_MEA_dev_per_burst_spike_percent: CCTE's Neural Network Formation Assay for Percent of Spikes in a Burst, Shafer Lab (AID 2284032).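 As to AC50: fitted as a decrease in burst spike percentage below DMSO baseline.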 A digest of the protocol: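 Value is trapezoidal AUC over recordings on days 5, 7, 9 and 12 of the well-mean fraction of spikes falling in single-electrode bursts; rat cortical cultures exposed continuously from plating, treatment renewed DIV 5 and 9, fitted downward against DMSO.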

Experiment [3] is described as follows: CCTE_Shafer_MEA_dev_active_electrodes_number: CCTE's Neural Network Formation Assay for Number of Active Electrodes, Shafer Lab (AID 2284040; active = hit-call score of the fitted dose curve at least 0.9, where 1 is the maximum;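 as to AC50: potency for loss of active electrodes versus DMSO so lower counts are hits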). An outline of the steps:
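Counts electrodes per well firing at least 5 spikes/min, recorded on days 5, 7, 9 and 12 in rat cortical cultures dosed continuously from plating (treatment refreshed DIV 5, 9). Value is the area under the curve over recordings, fitted downward relative to DMSO.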

Experiment [4] is described as follows: CCTE_Shafer_MEA_dev_burst_rate: CCTE's Neural Network Formation Assay for Burst Rate, Shafer Lab (AID 2284042).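 As to AC50: potency for loss of burst rate below DMSO control.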 An outline of the steps: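 Primary rat cortical neurons on PEI-coated 48-well MEA plates (laminin added with cells at plating) (16 electrodes/well), exposed from plating to day 12, dosing renewed at DIV 5 and 9. Burst rate averaged over active electrodes, recorded DIV 5, 7, 9, 12, summarized as AUC; loss versus DMSO.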

Experiment [5] can be described thus: CCTE_Shafer_MEA_dev_bursting_electrodes_number: CCTE's Neural Network Formation Assay for Number of Bursting Electrodes, Shafer Lab (AID 2284043; active = hit-call score of the fitted dose curve at least 0.9, where 1 is the maximum;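 as to AC50: potency is for loss of bursting electrodes relative to DMSO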). A digest of the protocol:
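Counted: electrodes with burst rate ≥1 per 2 min in each well. Cells: primary rat cortex, 1.5 x 10^5/well, on 16-electrode MEA wells. Exposure: DIV 0–12, compound renewed DIV 5 and 9. Recording days 5, 7, 9, 12; AUC vs DMSO baseline.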

A short description of experiment [6]: CCTE_Shafer_MEA_dev_per_burst_interspike_interval: CCTE's Neural Network Formation Assay for Burst Interspike Interval, Shafer Lab (AID 2284044).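 As to AC50: potency for a decrease of within-burst interspike interval below DMSO level.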 A digest of the protocol:
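Rat cortical primary cultures, 16 electrodes/well; compound from plating, renewed with full media change DIV 5 and 9. Spikes via adaptive detector; per-burst ISI well-mean over active bursting electrodes; AUC of DIV 5/7/9/12 recordings; loss-direction fit vs DMSO.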

Experiment [7] can be described thus: CCTE_Shafer_MEA_dev_burst_duration_mean: CCTE's Neural Network Formation Assay for Mean Burst Duration, Shafer Lab (AID 2284045).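 As to AC50: curve fitted for loss meaning shorter burst duration than DMSO.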 A digest of the protocol:
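Network-formation assay in primary rat cortical neurons; treatment spans twelve days of development. Mean burst duration per well is integrated by trapezoidal AUC and fitted in the loss-of-signal direction against DMSO baseline.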

A short description of experiment [8]: CCTE_Shafer_MEA_dev_interburst_interval_mean: CCTE's Neural Network Formation Assay for Mean Interburst Interval, Shafer Lab (AID 2284046).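 Also: well-mean interburst interval of bursting electrodes as AUC over four recording days; curve fitted for decrease in interburst interval relative to DMSO.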 A digest of the protocol:
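Recordings on days 5, 7, 9 and 12 give well-mean interburst interval across actively bursting electrodes, summarized as area under the curve. Cultures: rat cortical neurons, continuous exposure from day 0, compound renewed at feeds; decrease analyzed versus DMSO.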

A short description of experiment [9]: CCTE_Shafer_MEA_dev_inter_network_spike_interval_mean: CCTE's Neural Network Formation Assay for Mean Inter-network Spike Interval, Shafer Lab (AID 2284047). A digest of the protocol: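 Primary rat cortical neurons on 16-electrode MEA wells, exposed from plating day 0 through DIV 12, compound renewed at DIV 5 and 9 media changes. Mean interval between network-spike peaks recorded DIV 5, 7, 9, 12; collapsed as trapezoidal AUC, fitted downward versus DMSO.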

Experiment [10] is described as follows: CCTE_Shafer_MEA_dev_network_spike_number: CCTE's Neural Network Formation Assay for Number of Network Spikes, Shafer Lab (AID 2284048).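 Also: synchronized bursts across electrodes counted on days 5 7 9 12 and integrated as AUC.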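 As to AC50: fit as a loss of signal meaning fewer network spikes than DMSO.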 An outline of the steps:
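Extracellular recordings from 16-electrode wells track network formation in rat cortical cultures under continuous treatment from plating. The endpoint is network spike number, expressed as AUC across DIV 5–12 relative to DMSO vehicle.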

A short description of experiment [11]: CCTE_Shafer_MEA_dev_network_spike_peak: CCTE's Neural Network Formation Assay for Mean Number of Electrodes in Network Spike, Shafer Lab (AID 2284049).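 As to AC50: fitted for loss of signal meaning fewer electrodes in network spikes than DMSO.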 A digest of the protocol: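 Continuous 12-day exposure of rat cortical cultures, starting at plating, on MEA plates. Endpoint: electrodes participating in network-spike peaks, AUC across DIV 5–12, DMSO as negative control.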

Experiment [12] in a line: CCTE_Shafer_MEA_dev_spike_duration_mean: CCTE's Neural Network Formation Assay for Mean Spike Duration, Shafer Lab (AID 2284051).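 Also: mean network spike duration pooled as area under curve over DIV 5 to 12 recordings.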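 As to AC50: potency for a decrease in mean network spike duration versus DMSO.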 An outline of the steps:
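Primary rat cortical neurons on 16-electrode MEA wells (PEI-coated, laminin in plating drop), exposed from plating through DIV 12 with compound renewed at DIV 5 and 9. Mean network-spike duration recorded DIV 5, 7, 9, 12; trapezoidal AUC across days, DMSO baseline.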

The nature of experiment [13]: CCTE_Shafer_MEA_dev_network_spike_duration_std: CCTE's Neural Network Formation Assay for Standard Deviation of Network Spike Duration, Shafer Lab (AID 2284052).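 Also: area under curve of spike duration SD across recording days 5 to 12; hits are decreases in network spike duration SD versus DMSO vehicle.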 A digest of the protocol: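 Primary rat cortical neurons on PEI-coated 16-electrode MEA wells, exposed from plating day 0 through day 12 with compound renewed at DIV 5 and 9. Network spike duration SD recorded on days 5, 7, 9, 12, collapsed as trapezoidal AUC; loss-of-signal fit versus DMSO.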

The nature of experiment [14]: CCTE_Shafer_MEA_dev_per_network_spike_spike_number_mean: CCTE's Neural Network Formation Assay for Mean Number of Spikes in a Network Spike, Shafer Lab (AID 2284053). An outline of the steps: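 Primary rat cortical neurons on 48-well, 16-electrode MEA plates were exposed from plating to DIV 12, with dosing renewed on DIV 5 and 9. Spikes per network spike (0.05 s peak window) were recorded on DIV 5, 7, 9 and 12 and collapsed as trapezoidal AUC versus DMSO.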

The nature of experiment [15]: CCTE_Shafer_MEA_dev_per_network_spike_spike_percent: CCTE's Neural Network Formation Assay for Percent of Spikes in a Network Spike, Shafer Lab (AID 2284054). A digest of the protocol: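 Developing networks of rat cortical neurons are dosed at day 0 and recorded extracellularly four times up to day 12. The endpoint is the area under the curve of percent spikes in network spikes, fitted in the negative direction relative to DMSO.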

Experiment [16] in a line: CCTE_Shafer_MEA_dev_LDH: CCTE's Lactate Dehydrogenase Assay for Cytotoxicity in the Neural Network Formation Assay, Shafer Lab (AID 2284068; active = hit-call score of the fitted dose curve at least 0.9, where 1 is the maximum;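 also: exposure for twelve days from plating with re-dosing on DIV 5 and 9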). An outline of the steps: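 Primary rat cortical neurons were plated on PEI/laminin MEA plates and exposed from day 0 for twelve days, with compound renewed at DIV 5 and 9. Cytotoxicity was determined by spectrophotometric LDH assay relative to DMSO.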

Experiment [17] is described as follows: CCTE_Shafer_MEA_dev_mutual_information_norm: CCTE's Neural Network Formation Assay for Mutual Information Normalization, Shafer Lab (AID 2284091).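 As to AC50: mutual information between electrodes summarised as area under curve across four recording days; potency is for a decrease in mutual information relative to DMSO.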 A digest of the protocol: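 Exposure of primary rat cortical neurons began at plating and ran to DIV 12, with full media and treatment renewal after DIV 5 and 9 recordings. Mutual information AUC (DIV 5–12) was analysed for loss versus DMSO.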

A short description of experiment [18]: CCTE_Shafer_MEA_dev_correlation_coefficient_mean: CCTE's Neural Network Formation Assay for Mean Correlation Coefficient, Shafer Lab (AID 2284093).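 As to AC50: well mean pairwise spike train correlation integrated as AUC over recording days 5 to 12; potency fitted for loss of correlation relative to DMSO vehicle wells.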 An outline of the steps: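 Spontaneous activity recorded on days 5, 7, 9 and 12 post-plating; pairwise spike correlations are averaged across active electrodes and collapsed to an area-under-curve. Rat cortical cultures are dosed from plating through 12 days, with compound renewed at media changes.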

Experiment [19] in a line: CCTE_Harrill_HTTr_Viability_MCF7: CCTE's 6-hour Cell Viability Assessment for the High-Throughput Transcriptomics (HTTr) Platform, in MCF-7 cells cultured in DMEM + 10% fetal bovine serum, Harrill Lab (AID 2284010). A digest of the protocol: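 Propidium iodide exclusion, imaged by high-content analysis, gauged viability after a six-hour exposure across eight concentrations. Cells were MCF-7 grown in DMEM with 10% fetal bovine serum; fits run in both directions against DMSO.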

As usually defined, the AC50 is the concentration at which the activity in the assay is half-maximal. `CCOP(=O)(OCC)OC(Cl)C(Cl)(Cl)Cl` (centres undefined): the AC50 in experiment [1] is 1.64 µM (active); in [2] it was 1.32 µM (active); in experiment [3], 2.52 µM (active); in experiment [4], 945 nM (active); in experiment [5] it was 1.1 µM (active); in [6], 3.48 µM (active). The AC50 in experiment [7] is 1.22 µM (active); in experiment [8], 3.57 µM (active); in experiment [10], 833 nM (active); in experiment [11] it was 2.29 µM (active); in experiment [12], 1.39 µM (active); in [13], 602 nM (active). Moreover, the AC50 is 1.92 µM (active) in [14]; 2.25 µM (active) in [15]; 0.825 µM (active) in [16]; 797 nM (active) in experiment [17]; 1.13 µM (active) in experiment [18]. Moreover, the result in experiment [9] was inactive.

Take `O=C1CCO1`: the outcome in [19] was inactive.

In the case of `COP(=O)(OC)SCN1C(=O)c2ccccc2C1=O`, the result in experiment [1], in experiment [2], in [3], in experiment [4], in experiment [5] and in experiment [6] was inactive. Moreover, the outcome in [7], in experiment [8], in [9], in experiment [10], in experiment [11] and in experiment [12] was inactive. Further, the outcome in experiment [13], in experiment [14], in [15], in experiment [16], in experiment [17] and in experiment [18] was inactive.

In the case of `FC(F)(F)c1ccc(OCCCOc2c(Cl)cc(OCC=C(Cl)Cl)cc2Cl)nc1`, the result in [19] was inactive.

As for `NCCc1cc(O)c(O)cc1O`, the compound was called inactive in [1], in [4], in experiment [6], in [7], in [8] and in experiment [9]. The result in experiment [10] and in [13] was inactive. In addition, the AC50 is 6.25 µM (active) in [2]; 4.79 µM (active) in experiment [3]; 4.29 µM (active) in experiment [5]; 6.57 µM (active) in experiment [11]; 5.15 µM (active) in experiment [12]; 4.47 µM (active) in experiment [14]. Further, the AC50 in experiment [15] is 10.1 µM (active); in experiment [16], 6.82 µM (active); in [17] it was 3200 nM (active); in experiment [18], 5.28 µM (active).

As for `CC(=O)[O-].CC(=O)[O-].O.O.O.[Pb+2]`, the compound was called inactive in [1], in experiment [4], in experiment [6], in [7], in [8] and in [9]. For the same compound, the result in [13] and in experiment [17] was inactive. For the same compound, the AC50 in [2] was 23.5 µM (active); in experiment [3], 22.3 µM (active); in [5], 18.5 µM (active); in experiment [10] it was 2980 nM (active); in experiment [11], 12.5 µM (active); in experiment [12], 22.2 µM (active). Moreover, the AC50 in [14] was 20.2 µM (active); in experiment [15] it was 15 µM (active); in [16] it was 23.7 µM (active); in experiment [18], 19.7 µM (active).
